# Data: the supplement of paper PMC6555819
# Experiments:
# Assay in all cases: PBM binding z-score (relative to random genomic background probes); higher = stronger binding; sequences stand for … in GC…GCGATTGACAGCGTAGAATGAAGG
# [1] = tested on: FXR:RXRa (NR concentration 270 nM, RXRa partner concentration 90 nM)
# Procedure, shortened: (§1)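 For binding z-scores, the reference was random background probes on custom Agilent 4×180K protein-binding microarrays. These arrays were incubated 1 h with ligand-free nuclear receptor dimers in PBS pH 7.4, 2% milk, 0.02% Triton X-100, 1 mM DTT, 0.2 mg/mL BSA and 0.4 mg/ml salmon testes DNA. Fluorescence was scanned after antibody detection of each partner (one per run) and regression-normalized.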
# [2] = tested on: LXRa:RXRa (NR concentration 270 nM, RXRa partner concentration 90 nM)
# Procedure, shortened: as §1
# [3] = tested on: LXRa homodimer (NR concentration 270 nM)
# Procedure, shortened: as §1
# [4] = tested on: LXRb:RXRa (NR concentration 270 nM, RXRa partner concentration 90 nM)
# Procedure, shortened: as §1
# [5] = tested on: PPARa:RXRa (NR concentration 270 nM, RXRa partner concentration 90 nM)
# Procedure, shortened: as §1
# [6] = tested on: PPARg:RXRa (NR concentration 180 nM, RXRa partner concentration 90 nM)
# Procedure, shortened: as §1
# [7] = tested on: PPARg:RXRa 270nM:90nM, anti-RXR (NR concentration 270 nM, RXRa partner concentration 90 nM)
# Procedure, shortened: as §1
# [8] = tested on: PPARg:RXRa 30nM:10nM, anti-RXR (NR concentration 30 nM, RXRa partner concentration 10 nM)
# Procedure, shortened: as §1
# [9] = tested on: PPARg:RXRa 90nM:30nM, anti-RXR (NR concentration 90 nM, RXRa partner concentration 30 nM)
# Procedure, shortened: as §1
# [10] = tested on: PPARg:RXRa DBDmut IVT, anti-RXR (DBD mutation: RXRa K156A/R161A, NR concentration 270 nM, RXRa partner concentration 90 nM)
# Procedure, shortened: as §1
# [11] = tested on: PPARg:RXRa IVT, anti-PPARg (NR concentration 270 nM, RXRa partner concentration 90 nM)
# Procedure, shortened: as §1
# [12] = tested on: PPARg homodimer (NR concentration 180 nM)
# Procedure, shortened: as §1
# [13] = tested on: PXR:RXRa (NR concentration 270 nM, RXRa partner concentration 90 nM)
# Procedure, shortened: as §1
# [14] = tested on: PXR homodimer (NR concentration 270 nM)
# Procedure, shortened: as §1
# [15] = tested on: RARa:RXR (NR concentration 270 nM, RXRa partner concentration 90 nM)
# Procedure, shortened: as §1
# [16] = tested on: RARa homodimer (NR concentration 270 nM)
# Procedure, shortened: as §1
# [17] = tested on: RARb:RXRa (NR concentration 270 nM, RXRa partner concentration 90 nM)
# Procedure, shortened: as §1
Sequence,PBM binding z-score [1],PBM binding z-score [2],PBM binding z-score [3],PBM binding z-score [4],PBM binding z-score [5],PBM binding z-score [6],PBM binding z-score [7],PBM binding z-score [8],PBM binding z-score [9],PBM binding z-score [10],PBM binding z-score [11],PBM binding z-score [12],PBM binding z-score [13],PBM binding z-score [14],PBM binding z-score [15],PBM binding z-score [16],PBM binding z-score [17]
CCGAGTAGCTTACGAGGGGGCATTCAGTGCGAAT,0.729,1.73,0.701,3.62,1.77,-0.443,0.5,-0.877,-0.359,0.648,0.528,0.745,2.64,5.04,1.67,-0.103,0.8
TCGAGTAGGTTACGGGGGCACTCAGGGATGAAGA,2.26,2.67,0.365,4.7,4.43,6.44,6.05,3.54,5.14,4.71,6.2,2.56,2.71,0.594,3.05,-0.263,2.65
CTAAGTAGGTTAAGGGGGTCATTCAGTTTGAAAG,5.01,4.96,3.1,6.08,6.01,8.37,7.83,6.33,8.16,7.83,7.65,3.59,5.74,11.4,5.63,1.86,3.43
TCGAGTAGATTACGGGGGCATTCAGGGATGAAGA,1.41,1.87,0.702,4.05,2.53,1.06,2.64,2.04,2.12,2.06,2.81,0.745,2.52,1.38,2.08,0.218,1.37
CTGAGTAGGTTACGAGGGGGCATTCAGTGCGAAT,1.65,7.17,2.04,6.26,3.73,4.46,4.41,1.42,3.41,6.01,6.11,1.78,4.54,4.99,3,0.52,2.26
CTATGTAGGTTAAGTGGGTCATTCAGTTTGAAAG,1.59,2.35,0.645,2.29,4.58,5.98,5.61,2.89,4.9,7.7,7.89,1.59,2.36,4.47,2.23,0.913,2.15
TCGAGTAGGTTATGGGGGCATTCAGGGATGAAGA,1.82,2.24,0.602,4.74,3.71,4.86,4.86,2.99,4.23,3.92,5.17,1.07,2.72,1.87,2.72,0.33,2.13
TCGAGTAGGTTACGGGGACATTCAGGGATGAAGA,0.831,0.995,-0.0512,0.999,2.4,3.19,3.06,1.81,2.27,4.18,4.72,1.95,0.696,-0.0868,1.17,0.0881,1.43
CTATGTAGGTTAAGGGTGTCATTCAGTTTGAAAG,0.954,1.2,0.0163,1.33,4.61,8.17,7.44,6.35,8.04,7.72,7.59,1.32,1.38,0.641,1.5,0.262,1.56
CTATCTAGGTTAAGGGGGTCATTCAGTTTGAAAG,5.03,4.71,2.63,6.25,5.95,8.5,7.76,6.25,7.89,7.65,7.5,4.89,6,13.2,6.07,2.58,3.68
CTATGTAGGTTAAGGGGGTGATTCAGTTTGAAAG,1.52,1.98,0.79,3.83,4.69,7.43,6.74,4.44,6.29,7.48,7.27,2.45,2.49,2.65,2.41,1.25,2.34
TCGAGTAGGTTACGGGGGCTTTCAGGGATGAAGA,1.64,2.06,0.118,4.46,3.23,3.47,3.94,2.05,3.12,4.35,4.61,0.803,1.87,0.25,1.99,-0.0109,1.69
CTATGTAGCTTAAGGGGGTCATTCAGTTTGAAAG,4.38,4.44,3.06,6.2,5.27,3.24,4.6,2.16,3.67,2.86,4.78,3.12,5.52,10,5.18,1.84,3.33
CTATGTAGGTTATGGGGGTCATTCAGTTTGAAAG,5.57,5.53,4.32,6.32,6.04,8.27,7.54,5.25,7.06,7.32,7.49,4.13,6.22,12.9,6.28,1.72,3.67
TGGAGTAGGTTACGGGGGCATTCAGGGATGAAGA,3.28,3.37,1.38,5.17,4.73,7.46,6.49,4.07,5.66,6.12,7.33,3.02,3.97,3.87,3.46,1.99,3.1
CTATGTAGGTTAAGGGGGTCATCCAGTTTGAAAG,4.86,4.86,2.5,6.27,6.19,8.53,7.67,6.02,7.82,7.02,7.73,3.6,5.82,9.26,5.73,1.05,3.65
CTATGTAGGTTGAGGGGGTCATTCAGTTTGAAAG,4.59,4.82,2,6.24,5.54,4.5,5.93,2.9,5.21,3.98,5.16,3.25,5.67,10.2,5.29,2.23,3.4
CCGAGTAGGTTACAAGGGGGCATTCAGTGCGAAT,2.05,7.37,2.35,6.52,3.41,2.25,3.68,0.773,2.98,4.32,4.29,1.99,4.6,5.19,3,0.759,2.17
CTTTGTAGGTTAAGGGGGTCATTCAGTTTGAAAG,5.24,5.35,3.53,6.5,6.06,7.86,7.59,5.64,7.23,7.24,7.18,3.76,5.9,12,5.32,2.04,3.67
CTATGTAGATTAAGGGGGTCATTCAGTTTGAAAG,4.51,4.72,3.33,6.12,5.52,4.29,5.06,2.72,4.53,3.6,4.97,4.49,5.56,10.4,5.56,3.01,3.42
TCGAGTAGGTTACGGGGGCAGTCAGGGATGAAGA,2.28,2.27,0.393,4.55,3.63,4.99,5.02,2.93,4.41,5,5.6,2.04,2.33,1.2,2.43,0.156,2.36
TCGAGTAGGTTACGTGGGCATTCAGGGATGAAGA,-0.0639,0.328,-0.386,0.112,1.25,0.953,1.36,1.14,1.11,3.11,2.65,-0.0563,-0.044,-0.265,0.41,-0.517,0.704
TCGAGGAGGTTACGGGGGCATTCAGGGATGAAGA,5,3.99,0.868,5.71,5.33,6.77,5.92,4.08,5.24,3.43,5.82,2.53,4.07,2.7,4.4,0.971,3.42
TCGAGTACGTTACGGGGGCATTCAGGGATGAAGA,2.24,1.79,-0.186,3.82,2.44,0.609,1.72,1.42,1.85,1.28,2.5,0.453,2.92,1.24,1.86,0.239,1.38
CCGAGTAGGTTACGAGGGGGAATTCAGTGCGAAT,0.932,1.98,0.178,3.04,2.28,1.76,2.55,0.623,1.37,4.48,4.06,0.811,1.55,0.309,1.23,0.123,1.26
TCGAGTAGGTTACGGGGGCATTCACGGATGAAGA,2.41,2.89,0.361,4.92,4.38,5.82,6.16,3.37,5.06,5.07,6.04,2.12,3.21,1.4,3.16,0.0892,2.51
TCGAGTAGGTTAAGGGGGCATTCAGGGATGAAGA,2.95,2.79,1.01,4.58,3.99,5.19,5.78,3.91,5.72,4.21,4.69,2.85,2.67,1.9,2.87,1.41,2.47
